In the library only some 2.5% were active in any assay of this set; here they are far more common.
GRK2 aptamer HTS – inhibitors of human GRK2 displacing RNA aptamer; bead flow cytometry, FAM-aptamer displacement from GRK2; P25098; inhibition of aptamer binding, % at 10 µM; actives 0.59% (n = 330,000);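 active = inhibition of aptamer binding above 40%, roughly 3 SD of noise, on plates passing a quality check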;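 also: median bead fluorescence of bound FAM aptamer so fluorescent compounds give negative values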
MEKK3 PB1 HTS – modulators (inhibitors or enhancers) of MEK5 binding to human MEKK3 PB1 domain; Q99759; AID 1529; actives 1.4% (n = 290,000); bead-based flow cytometry, Alexa488-MEK5 binding to MEKK3; actives lie on both sides; 0 = blocked by unlabeled MEK5, 100 = vehicle; binding response (% of control), % at 10 µM;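 active = binding response more than 3 SD above or below the average of its plate-row segment, actives on both sides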;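 also: Alexa488 bead fluorescence after subtracting the streptavidin-only scavenger bead signal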
Target sequence (Q99759 whole entry, looked up, the tested form may be a part): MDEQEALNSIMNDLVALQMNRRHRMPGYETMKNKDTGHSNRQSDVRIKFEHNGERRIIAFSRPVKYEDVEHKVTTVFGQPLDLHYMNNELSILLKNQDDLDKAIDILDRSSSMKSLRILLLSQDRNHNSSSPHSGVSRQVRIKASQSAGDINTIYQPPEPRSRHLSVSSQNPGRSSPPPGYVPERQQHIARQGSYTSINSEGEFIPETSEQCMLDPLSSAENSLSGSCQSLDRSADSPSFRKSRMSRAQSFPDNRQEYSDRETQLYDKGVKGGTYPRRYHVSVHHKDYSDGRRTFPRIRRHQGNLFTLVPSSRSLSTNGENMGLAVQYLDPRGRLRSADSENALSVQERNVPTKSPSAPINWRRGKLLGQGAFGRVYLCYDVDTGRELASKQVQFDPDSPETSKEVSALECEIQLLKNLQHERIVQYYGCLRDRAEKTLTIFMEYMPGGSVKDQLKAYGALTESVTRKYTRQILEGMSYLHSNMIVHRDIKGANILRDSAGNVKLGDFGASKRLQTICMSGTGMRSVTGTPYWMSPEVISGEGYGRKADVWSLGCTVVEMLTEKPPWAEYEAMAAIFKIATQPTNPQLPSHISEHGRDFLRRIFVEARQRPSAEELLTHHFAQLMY
MEKK2 WT-MEK5 – raises or lowers MEK5 binding to wildtype human MEKK2 PB1 domain | bead flow cytometry, Alexa488-MEK5 binding to MEKK2 WT; actives lie on both sides | binding response (% of control), % at 10 µM | actives 1.1% (n = 290,000) | AID 1531; in the data active = binding response below about 67% or above about 130%
MEKK2 mut-MEK5 – signal of MEK5 binding to mutant human MEKK2 PB1 domain; bead flow cytometry, Alexa488-MEK5 binding to MEKK2 mutant; percent response, % at 10 µM; actives 0.35% (n = 290,000); AID 1530; in the data active = percent response above about 24%, passing the limit was not always enough
MEKK2wt confirm – raises or lowers MEK5 binding to wildtype human MEKK2, retest; shares compounds with MEKK3 PB1 HTS; bead flow cytometry, Alexa488-MEK5 binding to MEKK2 WT; actives lie on both sides; binding response (% of control), % at 10 µM; actives 2.4% (n = 5,900); AID 1892; in the data active = binding response below about 16% or above about 210%; inactive = in between
MEKK2mut-MEK5 – signal of MEK5 binding to mutant human MEKK2, retest. shares compounds with MEKK3 PB1 HTS. bead flow cytometry, Alexa488-MEK5 binding to MEKK2 mutant. percent response, % at 10 µM. actives 2% (n = 5,900). AID 1893; in the data active = percent response mostly above about 71%, no sharp cut-off; inactive = mostly below about 38%;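 also: higher means compound restores mutant binding toward wildtype level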
MEKK3 confirm – confirmation of inhibitors of MEK5 binding to human MEKK3; shares compounds with MEKK3 PB1 HTS; bead flow cytometry, Alexa488-MEK5 binding to MEKK3; stronger effect = lower value; binding response (% of control), % at 10 µM; actives 1.8% (n = 5,900); AID 1894;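 active = binding response below 72% of control, or above a set upper limit, though filed actives all read lower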
Numbers stand for hits; . = inactive; / = no result given; [ ] = remark or other dose.

SMILES	GRK2 aptamer HTS	MEKK3 PB1 HTS	MEKK2 WT-MEK5	MEKK2 mut-MEK5	MEKK2wt confirm	MEKK2mut-MEK5	MEKK3 confirm
COc1ccc(NC(=O)CSc2nc3[nH]c(=O)[nH]c(=O)c3s2)cc1OC	.	.	.	.	/	/	/
CCCCOc1cccc(C(=O)NC(=S)Nc2cccc(NC(=O)c3ccccc3Cl)c2)c1	.	137.0	.	.	.	.	.
CO/N=C/c1ccc(Oc2ccc(C)cc2)nc1	.	.	.	26.0	.	.	.
CCN1/C(=C/c2ccc3cc(C)cc(C)c3[n+]2CC)Sc2cc(C)ccc21	/	34[inhibitor]	25	.	.	.	54
COc1ccc(C2C3=C(CC(C)(C)CC3=O)Oc3ncn(Cc4ccco4)c(=N)c32)cc1 (stereo not drawn)	.	2.0[inhibitor]	-1.0[inhibitor]	.	.	.	.
O=C(NCc1ccco1)C1CCCN(S(=O)(=O)c2ccc(-n3cnnn3)cc2)C1 (stereo not drawn)	.	.	.	.	/	/	/
Cc1ccccc1/C=N/Nc1nc2ccccc2[nH]1	.	.	.	.	/	/	/
COc1cc(OC)c2c(-c3ccccc3)cc(=O)oc2c1C(CCN1CCCC1)c1ccc2c(c1)OCO2 (stereo not drawn)	.	128	175	.	.	.	.
COc1cc(NC(=O)C(C)Oc2ccccc2)cc(OC)c1 (stereo not drawn)	.	0.0[inhibitor]	0.0[inhibitor]	.	.	.	.
COc1cccc(NC(=S)N2CCCC2c2ccc(OC)c(OC)c2)c1 (stereo not drawn)	.	.	.	.	/	/	/
COc1cc(CN(C)CC2CCCN(CCc3cccc(C(F)(F)F)c3)C2)ccc1O (stereo not drawn)	.	.	156	28	.	.	.
O=C1CC(SCc2nc3ccccc3[nH]2)C(=O)N1c1ccc(F)cc1 (stereo not drawn)	.	.	.	.	/	/	/
CCOc1ccc(OCCNC(=O)c2oc3ccccc3c2COC)cc1	.	/	/	/	/	/	/
CCC(C(=O)NC(C)(C)C)N(C(=O)Cn1nnc(-c2ccccc2F)n1)c1cnc2ccccc2c1 (stereo not drawn)	.	128	.	.	.	.	.
Cc1sc2ncn(CC(=O)NCCCC(=O)N3CCC(C)CC3)c(=O)c2c1C	.	.	.	.	/	/	/
Cc1ccc(C)c(OCCCNCc2ccccc2)c1	.	.	.	.	/	/	/
CC(C)Nc1nc(Oc2ccc(Cl)cc2Cl)cc(C(F)(F)F)n1	.	.	.	.	/	/	/
Nc1cccn2c(-c3ccc(Cl)c(Cl)c3)cnc12	.	.	.	.	/	/	/
CCOc1ccc(-n2cc(C(=O)Nc3cccc(Cl)c3)c3cc(OC)c(OC)cc3c2=O)cc1	.	2.0[inhibitor]	3.0[inhibitor]	.	.	.	.
O=C(N/N=C/c1c(O)n(-c2ccccc2Cl)c(=O)c2ccccc12)C1COc2ccccc2O1 (stereo not drawn)	.	137	.	.	.	.	.
CC(C)CC(=O)NC(=S)Nc1nc(-c2ccccc2)cs1	.	.	.	.	/	/	/
NC(=O)C1CCN(c2ncc(C(F)(F)F)cc2Cl)CC1	.	130	.	.	.	.	.
CC(NC(=O)CN1C(=O)NC(c2ccccc2)(c2ccccc2)C1=O)c1cccs1 (stereo not drawn)	.	/	/	/	/	/	/
S=C(NCCN1CCOCC1)N/N=C/c1c2ccccc2cc2ccccc12	.	1.0[inhibitor]	-2.0[inhibitor]	.	.	.	.
Cc1ccc2c(c1)N(C(=O)CCC(=O)NCc1cccc(Br)c1)CC(C)O2 (stereo not drawn)	.	.	.	.	/	/	/
SMILES	GRK2 aptamer HTS	MEKK3 PB1 HTS	MEKK2 WT-MEK5	MEKK2 mut-MEK5	MEKK2wt confirm	MEKK2mut-MEK5	MEKK3 confirm
CC(C)(C)OC(=O)N1CCC2(CC1)Oc1ccc(F)cc1C(=O)C21CC(c2cccnc2)=NO1 (stereo not drawn)	.	.	.	.	/	/	/
CCCCC(=O)NC(=S)Nc1cccc(NC(=O)c2ccccc2)c1	.	49.0[inhibitor]	.	.	.	.	.
O=S(=O)(NC1CCCCCC1)c1cccc2cccnc12	.	.	.	.	/	/	/
O=C(/C=C/c1ccccc1)NC(=S)Nc1ccccc1	.	122	.	.	.	.	.
CN(C)c1ccc(CNC(=O)C2CCN(S(=O)(=O)c3ccc4c(c3)oc(=O)n4C)CC2)cc1	.	.	.	.	/	/	/
COc1ccc(CC2(C)OC(c3ccncc3)=NN2C(C)=O)cc1 (stereo not drawn)	.	.	.	.	/	/	/
Cc1ccc(CC(=O)N2CCN(C(=O)c3ccco3)CC2)cc1	.	49.0[inhibitor]	.	.	.	.	.
CS(=O)(=O)c1ccc2nc(NC(=O)CN3C(=O)C4CC=CCC4C3=O)sc2c1 (stereo not drawn)	.	138.0	.	.	.	.	.
C=CCc1c(OC(C)=O)c2ccccc2n(C)c1=O	.	147	.	.	.	.	.
COc1cccc(CNC(=O)C2CSC3(C)CCC(=O)N23)c1 (stereo not drawn)	.	/	/	/	/	/	/
CCSc1nc(C)c(C(C)=O)cc1C#N	.	.	.	.	/	/	/
COc1ccc(Cl)cc1C(=O)OCC(=O)N(C)CC(=O)Nc1ccc(F)cc1	.	/	/	/	/	/	/
CCCCNC(=S)N1CCN(c2ccc(C(C)=O)cc2)CC1	.	.	.	.	/	/	/
O=C(Cc1cc(C(=O)O)c2ccccc2n1)Nc1ccccc1	.	.	.	.	/	/	/
COc1ccc(C2C(O)C(c3c[nH]c4ccccc34)=NN2C(=O)CCl)cc1 (stereo not drawn)	.	.	.	.	/	/	/
NC1=NC(=O)CC(C(=O)NCCc2ccccc2)S1 (stereo not drawn)	.	.	.	.	/	/	/
O=c1oc2ccccc2c(NCc2ccccc2F)c1[N+](=O)[O-]	.	136	.	.	.	.	.
CCOc1ccc(OCC)c(NC(=O)C2CCCN(C(=O)c3ccc(Cl)cc3)C2)c1 (stereo not drawn)	.	/	/	/	/	/	/
COc1ccc(/C=N/NC(=O)c2ccc(O)cc2O)cc1CSc1ccccn1	.	136	.	.	.	.	.
[O-]/C(=C(\C(=S)NCc1ccccc1)[n+]1ccccc1)c1ccc(Cl)s1	.	74[inhibitor]	.	.	.	.	.
CC(C)CC(=O)NC(=S)Nc1nc(-c2ccc(Cl)cc2)cs1	.	155	.	.	.	.	.
CCOC(=O)c1c(NC(C)=O)sc2c(OC(C)=O)cccc12	.	.	.	.	/	/	/
CC1CCN(S(=O)(=O)c2ccc3c(c2)N(CC(=O)NCCCN2CCCC(C)C2)C(=O)CS3)CC1 (stereo not drawn)	.	.	.	.	/	/	/
COc1cccc(O)c1CN1CCC(C(=O)Nc2ccc(-c3cccc(C)c3)cc2)CC1	.	.	227.0	61.0	.	.	.
CCOC(=O)Cc1csc(NC(=O)CSc2ncnc3c2cnn3-c2ccc(OC)cc2)n1	.	.	.	.	/	/	/
CCN1/C(=C\c2ccc3cc(C)ccc3[n+]2CC)Sc2cc(C)c(C)cc21	/	44[inhibitor]	29	.	15[inhibitor]	.	61
COC(=O)C1C(=O)N2CCCSC2=C(C#N)C1c1cccs1 (stereo not drawn)	.	55[inhibitor]	.	.	.	.	.
Cc1ccc(C)c(NC(=O)c2nc(-c3ccccc3)n(-c3ccccc3)n2)c1	.	.	.	.	/	/	/
CCOc1ccc(NC(=O)c2ccc3c(SCC(=O)O)c4c(nc3c2)CCCC4)cc1	.	137.0	.	.	.	.	.

Screens from PubChem BioAssay.
